In the supplement of paper PMC6522484:
± gives the standard deviation of the averaged measurements.

What was measured:
[1] = test system: DLD1; test: cell viability (CellTiter-Glo) relative to plate median (fraction of plate median); higher = more viable cells; conditions: 10 µM, treatment time 24 h
In short: (§1)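 In 384-well plates, colorectal cancer lines with stable lentiviral 7TFP or TCF4/Wnt firefly luciferase reporters were seeded and, 24 h later, given kinase inhibitor library compounds at a final 10 µM for 24 h. A Tecan F500 reader measured firefly luciferase on one plate and CellTiterGlo on a parallel plate. Reported figures are two-replicate means of well signals normalised to the plate median, computed additively in webcellHTS2 without log transformation.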

[2] = test system: HCT116; test: as above; conditions: 10 µM; treatment time 24 h; reporter: TCF4/Wnt
In short: as §1

[3] = test system: SW480; test: as above; conditions: 10 µM; treatment time 24 h; reporter: 7TFP
In short: as §1

[4] = test system: DLD1; test: TCF/Wnt firefly luciferase reporter signal relative to plate median (fraction of plate median); higher = higher Wnt reporter signal; conditions: 10 µM, treatment time 24 h
In short: as §1

[5] = test system: HCT116; test: as above; conditions: 10 µM; treatment time 24 h; reporter: TCF4/Wnt
In short: as §1

[6] = test system: SW480; test: as above; conditions: 10 µM; treatment time 24 h; reporter: 7TFP
In short: as §1

SMILES	cell viability ([1]; reporter: 7TFP)	cell viability ([1]; reporter: TCF4/Wnt)	cell viability [2]	cell viability [3]	TCF/Wnt firefly luciferase reporter signal ([4]; reporter: 7TFP)	TCF/Wnt firefly luciferase reporter signal ([4]; reporter: TCF4/Wnt)	TCF/Wnt firefly luciferase reporter signal [5]	TCF/Wnt firefly luciferase reporter signal [6]
Cn1cnc2c(F)c(Nc3ccc(Br)cc3Cl)c(C(=O)NOCCO)cc21 [AZD6244 (Selumetinib)]	1.11 ± 0.042	1.08 ± 0.035	0.914 ± 0.066	1.125 ± 0.0071	1.45 ± 0.021	1.42 ± 0.16	0.99 ± 0.52	1.34 ± 0.72
COc1cc2nccc(Oc3ccc(NC(=O)Nc4cc(C)on4)c(Cl)c3)c2cc1OC [Tivozanib (AV-951)]	0.936 ± 0.09	0.997 ± 0.033	1.11 ± 0.021	1.07 ± 0.021	0.755 ± 0.0078	0.726 ± 0.046	1.15 ± 0.099	0.775 ± 0.32
CNC(=O)CN1CCC(Oc2cc3c(Nc4cccc(Cl)c4F)ncnc3cc2OC)CC1	1 ± 0.081	1.01 ± 0.059	1.05 ± 0.028	0.893 ± 0.0042	0.943 ± 0.19	0.862 ± 0.35	0.656 ± 0.43	0.849 ± 0.07
C=CC(=O)Nc1cccc(Oc2nc(Nc3ccc(N4CCN(C)CC4)cc3OC)ncc2Cl)c1	1.24 ± 0.014	1.08 ± 0.042	1.14 ± 0.05	0.922 ± 0.064	1.16 ± 0.078	1.05 ± 0.05	0.722 ± 0.55	0.71 ± 0.31
O=C(NOCC1CC1)c1ccc(F)c(F)c1Nc1ccc(I)cc1Cl	1.19 ± 0.028	1.065 ± 0.0071	1.11 ± 0.028	1.1 ± 0.11	1.2 ± 0.042	1.04 ± 0.23	0.9945 ± 0.0078	1.16 ± 0.32
O=C(NOCC(O)CO)c1cc(Br)c(F)c(F)c1Nc1ccc(I)cc1F (stereo not given)	1.17 ± 0.12	0.96 ± 0.13	0.891 ± 0.047	1.19 ± 0.028	1.72 ± 0.38	1.47 ± 0.16	1.95 ± 0.47	2.33 ± 0.064
O=C(NCc1ccccc1)c1csc(Nc2ccncn2)n1 [Thiazovivin]	1.14 ± 0.085	1.13 ± 0.071	1.16 ± 0.021	1.145 ± 0.0071	1.13	0.78 ± 0.18	1.78 ± 0.028	1.205 ± 0.0071
CNC(=O)c1cc(Oc2ccc(NC(=O)Nc3ccc(Cl)c(C(F)(F)F)c3)c(F)c2)ccn1 [Regorafenib (BAY 73-4506)]	1.04 ± 0.021	0.985 ± 0.092	1 ± 0.024	1.13 ± 0.014	0.816 ± 0.21	0.7185 ± 0.005	0.742 ± 0.34	1.03 ± 0.31
CC(C)n1nc(-c2cc3cc(O)ccc3[nH]2)c2c(N)ncnc21	0.86 ± 0.18	0.984 ± 0.037	0.698 ± 0.067	1.15 ± 0.085	0.557 ± 0.016	0.752 ± 0.0057	0.547 ± 0.061	0.636 ± 0.26
Cc1cc(Nc2nc(N[C@@H](C)c3ccc(F)cc3)c(C#N)cc2F)n[nH]1	0.875 ± 0.17	0.843 ± 0.062	0.831 ± 0.015	1.02 ± 0.035	1.14 ± 0.23	1.15 ± 0.25	1.22 ± 1.1	0.804 ± 0.38
S=C(NCc1ccc2c(c1)OCO2)N1CCN(c2ncnc3c2oc2ccccc23)CC1 [Amuvatinib (MP-470)]	0.997 ± 0.047	1.03 ± 0.091	1.15 ± 0.17	0.869 ± 0.013	1.07 ± 0.092	1.23 ± 0.057	1.13 ± 0.29	0.953 ± 0.12
Oc1cc(O)cc(/C=C/c2ccc(O)c(O)c2)c1 [Piceatannol]	1.12 ± 0.042	1.07 ± 0.057	1.19 ± 0.14	0.863 ± 0.0085	1.44 ± 0.15	1.66 ± 0.37	1.455 ± 0.0071	1.44 ± 0.12
Cn1cnc(N)c2ncnc1-2 [3-Methyladenine]	1.07 ± 0.078	1.11 ± 0.12	1.13 ± 0.014	0.867 ± 0.1	1.17 ± 0.13	1.12 ± 0.11	1.03 ± 0.066	0.733 ± 0.24
O=c1cc(N2CCOCC2)oc2c(-c3ccccc3)cccc12	1 ± 0.092	1.065 ± 0.0071	1.11 ± 0.021	0.963 ± 0.033	1.11 ± 0.078	1.15 ± 0.21	1.62 ± 0.3	1.15 ± 0.05
CCN(CC)CCNC(=O)c1c(C)[nH]c(/C=C2\C(=O)Nc3ccc(F)cc32)c1C [Sunitinib Malate (Sutent)]	0.867 ± 0.1	0.9685 ± 0.0035	0.659 ± 0.31	1.02 ± 0.15	0.939 ± 0.051	0.87 ± 0.18	0.605 ± 0.33	1.14 ± 0.21
Cc1c(NC(=O)OC[C@@H]2COCCN2)cn2ncnc(Nc3ccc4c(cnn4Cc4cccc(F)c4)c3)c12	1.04	0.97 ± 0.17	1.13 ± 0.22	1.01 ± 0.092	1.27 ± 0.099	1.32 ± 0.2	1.01 ± 0.036	1.3 ± 0.078
Cc1cc(Nc2cc(CN3CCOCC3)c3nc(C)c(Cc4ccc(Cl)cc4F)n3n2)n[nH]1	0.907 ± 0.096	1.05 ± 0.064	0.975 ± 0.12	0.781 ± 0.14	1.27 ± 0.028	1.17 ± 0.43	0.826 ± 0.61	0.861 ± 0.05
Nc1cc(C(F)(F)F)c(-c2cc(N3CCOCC3)nc(N3CCOCC3)n2)cn1	0.777 ± 0.073	0.9145 ± 0.0078	0.56 ± 0.069	1.105 ± 0.0071	0.383 ± 0.085	0.75 ± 0.071	0.502 ± 0.057	0.704 ± 0.036

SMILES	cell viability ([1]; reporter: 7TFP)	cell viability ([1]; reporter: TCF4/Wnt)	cell viability [2]	cell viability [3]	TCF/Wnt firefly luciferase reporter signal ([4]; reporter: 7TFP)	TCF/Wnt firefly luciferase reporter signal ([4]; reporter: TCF4/Wnt)	TCF/Wnt firefly luciferase reporter signal [5]	TCF/Wnt firefly luciferase reporter signal [6]
C[C@]1(O)C[C@@H](c2nc(-c3ccc4ccc(-c5ccccc5)nc4c3)c3c(N)nccn32)C1 [Linsitinib (OSI-906)]	0.876 ± 0.018	0.856 ± 0.15	0.82 ± 0.0099	0.995 ± 0.021	1.11 ± 0.078	1.33 ± 0.23	1.29 ± 0.12	1.27 ± 0.057
CC(=O)NCC(=O)N1[C@@H]2CC[C@H]1c1ccc(Nc3ncc(C(F)(F)F)c(NC4CCC4)n3)cc12	0.907 ± 0.028	1.04 ± 0.08	0.256 ± 0.13	0.877 ± 0.071	0.742 ± 0.09	1.24 ± 0.092	0.149 ± 0.0021	1.21 ± 0.11
CCN1CCN(Cc2ccc(-c3cc4c(N[C@H](C)c5ccccc5)ncnc4[nH]3)cc2)CC1	0.92 ± 0.15	0.999 ± 0.1	0.938 ± 0.0014	1.115 ± 0.0071	0.905 ± 0.011	0.852 ± 0.22	1.08 ± 0.085	1.24 ± 0.057
CS(=O)(=O)N1CCN(Cc2cc3nc(-c4cccc5[nH]ncc45)nc(N4CCOCC4)c3s2)CC1	0.998 ± 0.19	1.03 ± 0.05	1.08 ± 0.021	1 ± 0.035	0.93 ± 0.14	0.947 ± 0.16	1.16 ± 0.057	1.04 ± 0.075
C[C@@H](Oc1cc(-n2cnc3ccc(CN4CCN(C)CC4)cc32)sc1C(N)=O)c1ccccc1C(F)(F)F	0.905 ± 0.036	0.934 ± 0.033	0.782 ± 0.0057	1.05 ± 0.057	0.726 ± 0.15	0.565 ± 0.17	0.335 ± 0.045	0.941 ± 0.11
COc1cc(N2CCC(N3CCN(C)CC3)CC2)ccc1Nc1ncc(Cl)c(Nc2ccccc2S(=O)(=O)C(C)C)n1	0.799 ± 0.069	0.884 ± 0.0071	0.733 ± 0.057	0.923 ± 0.054	0.909 ± 0.21	1.14 ± 0.035	1.2 ± 0.12	0.767 ± 0.057
Cc1nc(N)sc1-c1ccnc(Nc2ccc(N3CCOCC3)cc2)n1	1.09 ± 0.14	1.09 ± 0.085	1.07 ± 0.064	1.06 ± 0.028	1.24 ± 0.23	1.23 ± 0.36	1.72 ± 0.2	0.774 ± 0.36
OCCn1cc(-c2cnc3nnn(Cc4ccc5ncccc5c4)c3n2)cn1	1.16 ± 0.035	1.01 ± 0.071	1.09 ± 0.028	0.905 ± 0.029	1.1 ± 0.11	1.07 ± 0.13	1.25 ± 0.028	1.05 ± 0.042
Nc1ccc(C(=O)Nc2cccc(-c3nc(N4CCOCC4)c4oc5ncccc5c4n3)c2)cn1	0.832 ± 0.044	0.858 ± 0.025	0.819 ± 0.049	1.004 ± 0.0078	0.758 ± 0.033	0.654 ± 0.069	0.591 ± 0.2	0.827 ± 0.4
Cc1cnc(NC(=O)Nc2cc(Br)c(C)cc2OC[C@@H]2CNCCO2)cn1	0.833 ± 0.16	0.983 ± 0.096	0.805 ± 0.16	1.02 ± 0.089	1.06 ± 0.057	1.12 ± 0.028	0.894 ± 0.35	0.938 ± 0.012
CNC(=O)c1nn(C)c2c1C(C)(C)Cc1cnc(Nc3ccc(N4CCN(C)CC4)cc3)nc1-2	1.02 ± 0.2	0.941 ± 0.049	0.659 ± 0.18	1.14 ± 0.099	0.274 ± 0.088	0.3665 ± 0.0035	0.146 ± 0.022	0.845 ± 0.096
Cc1[nH]c(/C=C2\C(=O)Nc3ccc(S(=O)(=O)N(C)c4cccc(Cl)c4)cc32)c(C)c1C(=O)N1CCN(C)CC1	1.13	1.04 ± 0.066	1.09 ± 0.13	1.06 ± 0.11	0.858 ± 0.37	0.954 ± 0.14	0.756 ± 0.098	0.964 ± 0.065
CCn1cc(-c2ccnc3[nH]c(-c4cccc(CN(C)C)c4)cc23)c(-c2ccc(NC(=O)N(C)C)cc2)n1	0.994 ± 0.11	0.9965 ± 0.0021	0.913 ± 0.05	1.07 ± 0.099	1.01 ± 0.11	1.05 ± 0.081	1.71 ± 0.028	1.02 ± 0.16
CC(C)NC[C@@H](C(=O)N1CCN(c2ncnc3c2[C@H](C)C[C@H]3O)CC1)c1ccc(Cl)cc1	0.947 ± 0.031	1.1 ± 0.021	0.917 ± 0.0092	1.04 ± 0.042	0.922 ± 0.029	0.951 ± 0.31	1.08 ± 0.27	0.999 ± 0.016
Cc1cc2c(F)c(Oc3ncnn4cc(OC[C@@H](C)OC(=O)[C@H](C)N)c(C)c34)ccc2[nH]1	1.06 ± 0.042	0.938 ± 0.052	0.981 ± 0.041	1.23 ± 0.071	1.03 ± 0.11	1.135 ± 0.0071	0.852 ± 0.16	1.28 ± 0.099
Nc1ccc(-c2ccc3ncc4ccc(=O)n(-c5cccc(C(F)(F)F)c5)c4c3c2)cn1 [Torin 2]	0.949 ± 0.031	0.9595 ± 0.005	0.681 ± 0.085	1.11 ± 0.064	0.355 ± 0.027	0.523 ± 0.032	0.641 ± 0.073	0.817 ± 0.0099
O=C(Nc1cc(C(F)(F)F)cc(C(F)(F)F)c1)c1cc(Cl)ccc1O	0.48 ± 0.1	0.618 ± 0.011	0.303 ± 0.12	0.477 ± 0.03	0.473 ± 0.11	1.47 ± 0.67	0.133 ± 0.072	0.3675 ± 0.0021
